Reference: the supplement of paper PMC8975748
Structures can show the parent of a compound that is named as a salt.

System: Saccharomyces cerevisiae BY4741 SeMeCo community
Experiment: z-score of subpopulation abundance vs DMSO median, subpopulation auxotrophic for HLUM; higher = larger share of this subpopulation than in DMSO controls
Details: 10 µM; 24 h; SM minimal medium; subpopulation (auxotrophy): HLUM
Description: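 Fluorescent four-plasmid SeMeCo (self-establishing metabolically cooperating S. cerevisiae BY4741 community; plasmids pH-mRuby2, pL-mWasabi, pU-eCFP, pM-TagRFP657) was grown 24 h in minimal SM medium with each Selleck FDA-approved drug at 10 µM in 384-well plates. Cells were fixed and imaged by high-content confocal microscopy. For each auxotrophic subpopulation (and the prototroph), a z-score gives the deviation from the DMSO vehicle-control population median.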

Structure (SMILES)	z-score of subpopulation abundance
CC(=O)OCC1=C(C(=O)O)N2C(=O)C(N)C2SC1 (stereo not given) [7-Aminocephalosporanic acid]	-0.76
C=CN1CCCC1=O.II [Povidone iodine]	0.32
CN1c2ccccc2C(NCCCCCCC(=O)O)c2ccc(Cl)cc2S1(=O)=O (stereo not given) [Tianeptine sodium]	0.87
CN(C)[C@@H]1C(=O)C(C(N)=O)=C(O)[C@@]2(O)C(=O)C3=C(O)c4c(O)ccc(Cl)c4[C@@](C)(O)[C@H]3C[C@@H]12 [Chlortetracycline HCl]	0.32
COc1ccc(C(CN(C)C)C2(O)CCCCC2)cc1 (stereo not given) [Venlafaxine HCl]	-0.19
CCN1CC2(OC(=O)c3ccccc3NC(C)=O)CCC(OC)C34C1C(CC23)C1(O)CC(OC)C2CC4C1(O)C2OC (stereo not given) [Lappaconitine]	-0.44
O=c1cccc2n1C[C@@H]1CNC[C@H]2C1 [Cytisine]	-0.32
CN(C)C(=O)Oc1ccc[n+](C)c1 [Pyridostigmine Bromide]	-1.14
CC[C@H]1CN2CC[C@]3(C(=O)Nc4ccccc43)[C@@H]2C[C@@H]1/C(=C\OC)C(=O)OC [Rhynchophylline]	0
C[C@@H]1CC[C@H]2[C@@H](C)C(=O)O[C@@H]3O[C@@]4(C)CC[C@@H]1[C@]32OO4 [Artemisinin]	-0.59
COc1ccc(C(CN(C)C)C2(O)CCCCC2)cc1 (stereo not given) [Venlafaxine]	-0.12
CC(C)N(CCC(C(N)=O)(c1ccccc1)c1ccccn1)C(C)C (stereo not given) [Disopyramide]	0.82
O=C(O[C@H]1C[N+]2(CCCOc3ccccc3)CCC1CC2)C(O)(c1cccs1)c1cccs1 [Aclidinium Bromide]	-0.18
CCCN1C[C@H](CSC)C[C@@H]2c3cccc4[nH]cc(c34)C[C@H]21 [Pergolide Mesylate]	-0.1
Nc1nc(N)nc(NC2CC2)n1 [Cyromazine]	1.21
Oc1cccc2cccnc12 [8-Hydroxyquinoline]	0.11
COc1cc2c(cc1OC)C1CC(=O)C(CC(C)C)CN1CC2 (stereo not given) [Tetrabenazine (Xenazine)]	2.34
CN1[C@@H]2CC[C@H]1C[C@@H](OC(=O)C(CO)c1ccccc1)C2 (stereo not given in full) [Atropine sulfate monohydrate]	-0.85
C[N+](C)(C)CCCCCCCCCC[N+](C)(C)C [Decamethonium Bromide]	-0.4
C=CC[C@]1(O)CC[C@H]2[C@@H]3CCC4=CC(=O)CCC4=C3C=C[C@@]21C [Altrenogest]	-0.9

Structure (SMILES)	z-score of subpopulation abundance
CC(C)(O)C(Cl)(Cl)Cl [Chlorobutanol]	-0.06
CNC1CC(N)C(O)C(OC2OC(CO)C(O)C3OC4(OC(C(N)CO)C(O)C(O)C4O)OC23)C1O (stereo not given) [Hygromycin B]	-0.53
CC[C@@H](C(N)=O)N1CCCC1=O [Levetiracetam]	-0.38
C=C(C)[C@H]1Cc2c(ccc3c2O[C@@H]2COc4cc(OC)c(OC)cc4[C@@H]2C3=O)O1 [Rotenone (Barbasco)]	0.56
CCOC(=O)Nc1ccc(NCc2ccc(F)cc2)cc1N [Retigabine]	-0.4
C=C[C@H]1CN2CC[C@H]1C[C@H]2[C@H](O)c1ccnc2ccccc12 [Cinchonidine]	0.1
CN(C)C(=O)Oc1cccc([N+](C)(C)C)c1 [Neostigmine Bromide]	-0.18
C#C[C@]1(O)C=C[C@H]2[C@@H]3CCC4=CC(=O)CC[C@@H]4[C@H]3CC[C@@]21CC [Gestodene]	-0.58
COc1ccc2c3c([nH]c2c1)C(C)=NCC3 [Harmaline]	-1.92
Oc1cc(Cl)ccc1Oc1ccc(Cl)cc1Cl [Triclosan]	2.06
Nc1ccncc1 [4-Aminopyridine]	-0.46
N[C@@H]1C[C@H]1c1ccccc1 [Tranylcypromine (2-PCPA) HCl]	0.28
Cn1cc(C2=C(c3cn(C4CCN(Cc5ccccn5)CC4)c4ccccc34)C(=O)NC2=O)c2ccccc21	-0.35
O=c1[nH]c2ccccc2n1CCCN1CCC(n2c(=O)[nH]c3cc(Cl)ccc32)CC1 [Domperidone]	0.88
CCN(C)C(=O)Oc1cccc([C@H](C)N(C)C)c1 [Rivastigmine]	-0.15
O=[N+]([O-])C(Br)(CO)CO [Bronopol]	0.53
CN(C)[C@@H]1C(=O)C(C(N)=O)=C(O)[C@@]2(O)C(=O)C3=C(O)c4c(O)cccc4[C@@](C)(O)[C@H]3[C@H](O)[C@@H]12 [Oxytetracycline Dihydrate]	-0.3
CN[C@@H]1[C@@H](O)[C@@H](O[C@@H]2[C@@H](O)[C@H](O[C@H]3O[C@H]([C@@H](C)O)[C@@H](O)[C@H](O)[C@H]3N)[C@@H](N)C[C@H]2N)OC[C@]1(C)O [Geneticin (G418 Sulfate)]	-0.56
C=CCN1C[C@H](C(=O)N(CCCN(C)C)C(=O)NCC)C[C@@H]2c3cccc4[nH]cc(c34)C[C@H]21 [Cabergoline]	0.78
COC(=O)C1=CCCN(C)C1 [Arecoline HBr]	-0.09
